Active and inactive are the calls of the source. The calls were made as follows: active = hit-call score of the fitted dose curve at least 0.9, where 1 is the maximum; inactive = score below 0.9.

Read-out in one test: Peroxisomal acyl-coenzyme A oxidase 1 (ACOX1) gene, ACOX1 (gene 51)
As to the kind of experiment: LTEA_HepaRG_ACOX1: Life Technologies and Expression Analysis (LTEA) Assay for Peroxisomal acyl-coenzyme A oxidase 1 (ACOX1) gene using HepaRG (AID 2283467). The settings on record: mRNA level, 48 h; actives raise or lower the signal. A digest of the protocol:
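HepaRG, 48 h chemical exposure, 8-pt half-log series from 100 uM top, 0.5% DMSO vehicle, duplicates. Readout: ACOX1 mRNA by Fluidigm qRT-PCR, housekeeping-normalized; bidirectional fit vs DMSO baseline.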
Turning to `COc1ccc2c(c1)c(CC(=O)O)c(C)n2C(=O)c1ccc(Cl)cc1`, the compound was classed as inactive.

One may read the AC50 as the concentration giving half of the maximal activity seen. In the case of `CNCc1cc(F)ccc1Oc1ccc(Cl)c(Cl)c1`, the AC50 was 74.2 µM (active).

As for `C[Si]1(C)O[Si](C)(C)O[Si](C)(C)O[Si](C)(C)O1`, the compound was classed as inactive.

As to `COCCOCCOC`, the AC50 is 9.92 µM (active).

Take `COC(=O)c1ccc(O)cc1`: the compound was called inactive.

For the compound `O=C(O)CCCCC(=O)O`, the result was inactive.

Turning to `Cc1cc(=O)[nH]c(=S)[nH]1`, the call was inactive.

With `Cc1nc(-c2ccc3c(c2)CCN(CCC2CCC(NC(=O)/C=C/c4ccc(F)cc4)CC2)CC3)no1` (stereo not drawn), the result was inactive.

Consider `CC1=C(/C=C/C(C)=C/C=C/C(C)=C/CO)C(C)(C)CCC1`, for which the outcome was inactive.

With `CC(=O)OC/C=C(\C)CCC=C(C)C`, the call was inactive.

Take `COc1ccc(C)cc1N`: the call was inactive.

For `OC[C@@H](O)[C@@H](O)[C@H](O)[C@H](O)CO`, the compound was called inactive.

In the case of `NS(=O)(=O)c1cc2c(cc1Cl)NCNS2(=O)=O`, the compound was called inactive.

`NCCO`: the outcome was inactive.

Regarding `COc1ccc(S(=O)(=O)N2C(=O)[C@@](c3ccccc3OC)(N3C[C@H](O)C[C@H]3C(=O)N(C)C)c3cc(Cl)ccc32)c(OC)c1`, the half-maximal activity concentration (AC50) is 17.6 µM (active).

In the case of `c1cc(-c2ccncc2)ccn1`, the call was inactive.

Turning to `Cc1nc(C)nc(N2C[C@@H](C)N(c3ccnc([C@@H](C)O)n3)[C@@H](C)C2)n1`, the outcome was inactive.

Turning to `Cc1cccc([N+](=O)[O-])c1C`, the compound was called inactive.

As for `Cc1oc(-c2ccccc2)nc1CCOc1cccc2c1ccn2CCC(=O)O`, the AC50 is 0.106 µM (active).

On to `CCOC(=O)CCC(=O)OCC`, for which the compound was called inactive.

With `CN[C@H]1CC[C@@H](c2ccc(Cl)c(Cl)c2)c2ccc(S(N)(=O)=O)cc21`, the AC50 is 12.2 µM (active).

For the compound `NC(=O)Cn1c(=O)cc(CCN2CCN(c3nccc4sccc34)CC2)c2ccc(F)cc21`, the compound was classed as inactive.

As for `CCCCCC(=O)O`, the result was inactive.

Regarding `Cc1ccc(C)c(O)c1C`, the outcome was inactive.

On to `CC=Cc1ccc(O)c(OC)c1`, for which the outcome was inactive.

As to `CCCCN(CCCC)CCCC`, the compound was called inactive.

Take `C=CCc1ccc(O)c(OC)c1`: the call was inactive.

Regarding `CCCCCCCCCCCCCO`, the outcome was inactive.

For the compound `CC(CO)OC(C)CO` (stereo not drawn) (tested in a mixture with another compound), the compound was classed as inactive.

Read-out in the next test: Alkaline Phosphatase, Placental (ALPP) gene, ALPP (gene 250)
In words: LTEA_HepaRG_ALPP: Life Technologies and Expression Analysis (LTEA) Assay for Alkaline Phosphatase, Placental (ALPP) gene using HepaRG (AID 2283468).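 As to AC50: differentiated human HepaRG liver cells in serum-free induction medium; ALPP transcript by TaqMan qRT-PCR normalized to ACTB GAPDH and POLR2A.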 The settings on record: mRNA level, 48 h; actives raise or lower the signal. In a few lines:
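Expression of ALPP was quantified by qRT-PCR against three housekeeping genes in human HepaRG cultures treated for 48 h with an eight-point concentration series up to 100 uM. Activity in either direction was fitted relative to 0.5% DMSO.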
`COc1ccc2c(c1)c(CC(=O)O)c(C)n2C(=O)c1ccc(Cl)cc1`: the outcome was inactive.

Consider `CNCc1cc(F)ccc1Oc1ccc(Cl)c(Cl)c1`, for which the AC50 is 81.8 µM (active).

For the compound `C[Si]1(C)O[Si](C)(C)O[Si](C)(C)O[Si](C)(C)O1`, the outcome was inactive.

For `COCCOCCOC`, the call was inactive.

On to `COC(=O)c1ccc(O)cc1`, for which the compound was classed as inactive.

`O=C(O)CCCCC(=O)O`: the compound was classed as inactive.

As to `Cc1cc(=O)[nH]c(=S)[nH]1`, the compound was called inactive.

`Cc1nc(-c2ccc3c(c2)CCN(CCC2CCC(NC(=O)/C=C/c4ccc(F)cc4)CC2)CC3)no1` (stereo not drawn): the result was inactive.

In the case of `CC1=C(/C=C/C(C)=C/C=C/C(C)=C/CO)C(C)(C)CCC1`, the result was inactive.

Take `CC(=O)OC/C=C(\C)CCC=C(C)C`: the call was inactive.

`COc1ccc(C)cc1N`: the outcome was inactive.

In the case of `OC[C@@H](O)[C@@H](O)[C@H](O)[C@H](O)CO`, the result was inactive.

In the case of `NS(=O)(=O)c1cc2c(cc1Cl)NCNS2(=O)=O`, the compound was called inactive.

As to `NCCO`, the outcome was inactive.

Consider `COc1ccc(S(=O)(=O)N2C(=O)[C@@](c3ccccc3OC)(N3C[C@H](O)C[C@H]3C(=O)N(C)C)c3cc(Cl)ccc32)c(OC)c1`, for which the AC50 is 29.5 µM (active).

Take `c1cc(-c2ccncc2)ccn1`: the outcome was inactive.

For the compound `Cc1nc(C)nc(N2C[C@@H](C)N(c3ccnc([C@@H](C)O)n3)[C@@H](C)C2)n1`, the compound was called inactive.

Turning to `Cc1cccc([N+](=O)[O-])c1C`, the outcome was inactive.

With `Cc1oc(-c2ccccc2)nc1CCOc1cccc2c1ccn2CCC(=O)O`, the AC50 is 63 µM (active).

Take `CCOC(=O)CCC(=O)OCC`: the result was inactive.

With `CN[C@H]1CC[C@@H](c2ccc(Cl)c(Cl)c2)c2ccc(S(N)(=O)=O)cc21`, the AC50 was 5.79 µM (active).

Consider `NC(=O)Cn1c(=O)cc(CCN2CCN(c3nccc4sccc34)CC2)c2ccc(F)cc21`, for which the AC50 is 50 µM (active).

As for `CCCCCC(=O)O`, the call was inactive.

In the case of `Cc1ccc(C)c(O)c1C`, the compound was called inactive.

As for `CC=Cc1ccc(O)c(OC)c1`, the compound was classed as inactive.

On to `CCCCN(CCCC)CCCC`, for which the outcome was inactive.

For the compound `C=CCc1ccc(O)c(OC)c1`, the compound was classed as inactive.

Turning to `CCCCCCCCCCCCCO`, the compound was called inactive.

Regarding `CC(CO)OC(C)CO` (stereo not drawn) (tested in a mixture with another compound), the compound was called inactive.

The values are drawn from PubChem BioAssay (EPA / NIEHS).
